GAA850 FXN act = activators of GAA850 frataxin (FXN) promoter; HEK293 lucGAA850 FXN promoter luciferase reporter, 24 h; percent of 10 µM SAHA response; activation, % at 6 µM; 360,000 tested, 0.56% active;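 active = activation above the average of all compounds screened plus 3 SD, cutoff fixed separately per campaign, cut at about 7.5% in these data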;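 note: 0% = DMSO wells and 100% = 10 µM SAHA wells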
SMARCA2 act = SMARCA2 function activation, primary screen | MG213 cells, MMTV-luciferase reporter, dexamethasone, overnight | activation, % at 9.1 µM | 370,000 tested, 1% active; in the data active = activation above about 7.8%;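 note: 0% = vehicle wells and 100% = reference activator wells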
HIF activator = HIF pathway transcriptional activation; U2OS HRE-luciferase reporter, luminescence; normalized: DMSO 0%, desferrioxamine 100%; AID 1910; 300,000 tested, 0.32% active; activation, % at 7.5 µM (by protocol);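 active = mean activation of at least 10% of the iron chelator positive control signal, with at least half of replicates also reaching 10%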
GalR3 antagonist = blocks the human galanin receptor 3; HEK293 GalR3-CNG cAMP membrane potential fluorescence; galR3 body fused to GalR1 C-terminus; 360,000 tested, 0.44% active; AID 651719; inhibition, % at 3 µM;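 active = inhibition above the screen-wide average plus 3 SD, cut at about 13% in these data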;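 note: forskolin and galanin both at EC90 stimulate the cells; cAMP rise reported by CNG channel membrane potential dye signal; 0% = forskolin plus galanin with DMSO and 100% = forskolin alone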
Target sequence (O60755 1-299 limits assumed): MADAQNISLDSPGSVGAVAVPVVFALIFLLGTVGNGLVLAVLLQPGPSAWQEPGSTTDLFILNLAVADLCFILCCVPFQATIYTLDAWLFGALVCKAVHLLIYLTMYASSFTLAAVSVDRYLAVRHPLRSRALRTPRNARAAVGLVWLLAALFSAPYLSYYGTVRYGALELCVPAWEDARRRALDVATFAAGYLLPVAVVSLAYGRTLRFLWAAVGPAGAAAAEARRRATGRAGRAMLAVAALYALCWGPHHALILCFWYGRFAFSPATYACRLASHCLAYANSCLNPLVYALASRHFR
Hsp70 activator = transcriptional activators of Hsp70. activation, % at 10 µM. AID 1203. 200,000 tested, 0.04% active. HeLa Hsp70 promoter luciferase reporter, luminescence; scaled: vehicle 0, proteasome-inhibitor control 100%;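 active = activation above the mean across all tested compounds plus 3 SD, cutoff set per campaign, cut at about 5.5% in these data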;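 note: 100% = MG132 at 30 µM as the positive control and 0% = DMSO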
GAA30 counter = counter-screen for GAA850 frataxin promoter activators: GAA30 promoter activation | AID 588350 | HEK293 lucGAA30 FXN promoter luciferase, 24 h; DMSO = 0%, 5 µM ipriflavone = 100% | activation, % at 6 µM | 1,900 tested, 66% active | shares compounds with GAA850 FXN act;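 active = mean activation above the mean of solvent-only control wells plus 3 SD, cut at about 22% in these data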;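 note: counterscreen of GAA850 promoter hits where activity marks nonselective or luminescence artifacts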
FXN GAA850 conf = confirmation of GAA850 frataxin (FXN) promoter activators; shares compounds with GAA850 FXN act; HEK293 lucGAA850 FXN promoter luciferase reporter, 24 h; 100% = activation by SAHA; activation, % at 6 µM; 1,900 tested, 86% active;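 active = mean activation above a set limit taken from the primary screen, cut at about 8% in these data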;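 note: 0% = DMSO wells and 100% = 10 µM SAHA wells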
Numbers without * were called inactive; nt = no result given. Sampled rows, rich in hits. Any-hit rate of the full collection: about 2.2%.

SMILES	GAA850 FXN act	SMARCA2 act	HIF activator	GalR3 antagonist	Hsp70 activator	GAA30 counter	FXN GAA850 conf
CN(C)C(=O)C[C@H]1C[C@@H]2c3cc(NC(=O)NC4CCCC4)ccc3O[C@@H]2[C@@H](CO)O1	nt	-2	nt	4	nt	nt	nt
COc1ccc(Nc2nc(N)nc(CSC(=S)N3CCOCC3)n2)cc1	7.6*	7	2	-7	0	83*	32*
COc1ccc(OC)c2[nH]c(=O)c(CCNC(C)=O)cc12	-2	-1	0	1	0	nt	nt
N#C/C(=C\c1ccncc1)c1nc2ccccc2[nH]1	8.8*	-1	0	-4	0	33*	9.3*
CN1/C(=C/C(=O)c2nc(S(C)(=O)=O)ncc2Cl)C(C)(C)c2ccccc21	9.8*	nt	nt	nt	0	-109	-19
Cc1nc(-c2ccc(Cl)cc2)sc1C(=O)O	3	6	2	-2	0	nt	nt
COC(=O)c1ccc(C=NNC(=O)c2cc(-c3ccc(C)c(C)c3)n[nH]2)cc1	nt	3	nt	nt	nt	nt	nt
Cc1ccc(CN2CCCCC(NC(=O)c3ccc(COc4ccccc4)cc3)C2=O)cc1 (stereo not given)	nt	-3	nt	nt	nt	nt	nt
COc1ccccc1NC(=O)CSC1=NC(=O)C(NC(C)=O)C(=O)N1 (stereo not given)	-1	-1	0	-4	1	nt	nt
COc1ccc(S(N)(=O)=O)cc1C(=O)OCC(=O)N1c2ccccc2NC(=O)C1(C)C	1	-1	nt	-1	nt	nt	nt
CN(CCCOC(=O)c1cc2ccccc2o1)C1CN(Cc2cn(Cc3ccccc3Cl)nn2)S(=O)(=O)C1 (stereo not given)	nt	0	nt	nt	nt	nt	nt
Nc1ccccc1Nc1cc(-c2ccccc2)[nH]n1	9.3*	0	2	3	0	92*	54*
S=C(NCCc1ccccc1)Nc1ccccn1	8.0*	2	2	-2	0	98*	30*
CCCCC1(CC(=O)OCC)C(=O)N(c2ccccc2)N(c2ccccc2)C1=O	9.1*	-3	0	-3	0	14	9.7*
COc1ccc(NC(=O)C(NC(=O)c2ccc(=O)[nH]c2)c2ccc(C)cc2)cc1 (stereo not given)	1	-3	0	-2	0	nt	nt
O=C(CCS(=O)(=O)c1ccccc1)Nc1nc(-c2cccs2)cs1	8.8*	-4	-1	nt	0	-9	9.8*
CC1(C)CC(N2CCN(Cc3ccccc3)CC2)=CC(=[N+]2CCCCC2)C1	1	-8	0	-3	nt	nt	nt
S=C(Nc1ccccn1)c1ccccn1	15*	7.8*	3	-1	0	104*	43*
Cc1cc(=O)[nH]c(SCC(=O)c2ccc(O)c(O)c2)n1	3	4	0	-4	nt	nt	nt
CN(C)C(=S)N=c1ssc(=S)n1Cc1cccnc1	12*	6	nt	-6	nt	1	12*
O=C(CSc1nnc(-c2cccnc2)n1Cc1ccco1)Nc1ccc(F)cc1Cl	nt	-4	nt	nt	nt	nt	nt
CCOC(=O)c1[nH]c(C)c(CC(C)C)c1C	8.5*	nt	2	nt	0	40*	15*
Cc1nn(CCC(=O)NNC(=O)NCc2ccccc2)c(C)c1[N+](=O)[O-]	nt	-4	nt	nt	nt	nt	nt
CCOC(=O)c1c(C)nc(-c2ccccc2)nc1N	8.0*	1	3	-6	1	131*	39*
O=C(COC(=O)c1cc(S(=O)(=O)N2CCCCC2)ccc1Cl)NC1CCCCC1	-1	-1	nt	-5	nt	nt	nt
SMILES	GAA850 FXN act	SMARCA2 act	HIF activator	GalR3 antagonist	Hsp70 activator	GAA30 counter	FXN GAA850 conf
COc1ccc(-c2nnc(SCC(=O)N3CCOCC3)o2)cc1	7.7*	5	1	0	0	101*	30*
C#CCNC(=O)C[C@H]1C[C@@]2(C(=O)OC)C(=C[C@H](C(C)(C)C)O[C@@H]2C)N(Cc2ccccc2)C1=O	nt	-1	nt	-7	nt	nt	nt
COc1ccccc1-c1ccc2c(c1)C(C)(Cc1ccc(F)c(Cl)c1)C(=O)N2 (stereo not given)	13*	-7	nt	0	nt	9	8.5*
COC(=O)C1=C(C)N(Cc2ccccc2C(F)(F)F)C(=NCc2cccc(C(F)(F)F)c2)NC1c1ccc(F)cc1 (stereo not given)	nt	-3	nt	-2	nt	nt	nt
Nc1nn2cc(-c3ccc(Br)cc3)nc2c2ccccc12	12*	7	4	-8	nt	120*	50*
CCOC(=O)N1CCN(C(=O)c2ccc(CS(=O)(=O)c3ccc(OC)cc3)o2)CC1	14*	-1	nt	-2	0	20	7
CC(C)C[C@@]12C(=O)N(c3cccc(F)c3)C(=O)N1[C@H](c1ccc(Cl)cc1)[C@@H]1C(=O)N(C3CCCCC3)C(=O)[C@@H]12	16*	-1	0	-6	nt	25*	14*
N#Cc1cccc(-c2ccccc2C(=O)NC2CCCCN(Cc3ccc(Cl)cc3)C2=O)c1 (stereo not given)	nt	-2	nt	nt	nt	nt	nt
CC(C(=O)Nc1ccc2c(c1)OCO2)N1CCN(C)CC1 (stereo not given)	2	-1	0	-6	nt	nt	nt
CCCCC1(Cc2cccc([N+](=O)[O-])c2)C(=O)N(c2ccccc2)N(c2ccccc2)C1=O	8.2*	-8	0	-7	0	-1	7
COC(=O)C(C)Oc1ccc2cc(-c3ccccc3)c(=O)oc2c1 (stereo not given)	0	-1	1	-6	nt	nt	nt
CCOC(=O)CC[C@H]1CC[C@]2(CCCN(C(=O)c3ccccc3)C2)O1	nt	2	nt	nt	nt	nt	nt
CCN(C[C@H]1N[C@@](C)(C(=O)OC)[C@H]2C(=O)N(Cc3ccccc3)C(=O)[C@@H]12)C(=O)Nc1ccc(F)cc1	15*	-3	nt	-3	nt	25*	6
Fc1cccc(Cl)c1/C=C/c1cnc2ccccc2n1	3	3	2	-10	nt	nt	nt
N#Cc1c(NC(=O)CSc2ncccn2)oc(-c2ccccc2)c1-c1ccccc1	1	3	-1	-2	0	nt	nt
Cc1ccccc1CCN(C(=O)c1csnn1)C(C(=O)NC1CCCC1)c1ccncc1 (stereo not given)	14*	-2	1	6	nt	19	7
CCN(CC)c1ccc(S(=O)(=O)N2CCCCC2)cc1NC(=O)CSCc1c(C)noc1C	10*	0	nt	-5	nt	21	22*
O=C(O)c1ccc(/C=N/Nc2cccc(C(F)(F)F)c2)cc1	10*	8	3	-2	0	99*	39*
COc1ccc(-c2coc3cc(O)ccc3c2=O)cc1OC	4	5	1	-1	1	nt	nt

Bioassay records as filed in PubChem.
